Measured values published in the supplement of paper PMC10849652.
About 8,800 targets were measured; listed, in parts, are those with a hit and a random draw of the rest. About 0.5% of all pairs of compound and target were hits. A number with no mark means an inactive call.

Assays:
Experiment in all cases: log2 fold change, soluble protein after heating vs DMSO (PISA); higher = thermal stabilisation; K562 lysate, 10 uM; active = over 0.2 and 3.5 SD of the protein, either way, in both replicates (recomputed)
erlotinib = compound: C#Cc1cccc(Nc2ncnc3cc(OCCOC)c(OCCOC)cc23)c1 [erlotinib]
How it was run: (§1)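 K562 pellets were dounce-homogenised in PBS pH 7.4 containing 1 mM MgCl2, and the crude extract, at 1 mg/mL protein, was exposed to 10 μM compound for 30 min. Aliquots were heated for 3 min across 48°C-58°C, pooled, brought to 0.5% NP-40 at 4°C and spun at 21,000xg for 90 min, with the supernatant taken as soluble protein. TMTpro 16plex LC-MS/MS with equalised channel sums quantified that protein. Values are log-two fold changes in thermal stability relative to solvent controls, taken from duplicates.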

[1] = compound: C/C(=N\NC(=O)C1=CC(=CC=C1)S(=O)(=O)N2CCOCC2)/C3=C(C=CC(=C3)Cl)O
How it was run: as §1

[2] = compound: C1=CC(=CC=C1C2=NC3=C(N2)C=C(C=C3)C(=O)N)OC4=CC=C(C=C4)Cl
How it was run: as §1

[3] = compound: C1=CC2=C(C=CC(=C2)/C=C\3/C(=O)NC(=NCC4=CC=CS4)S3)N=C1
How it was run: as §1

[4] = compound: C1=CC2=NC=CN=C2C=C1/C=C/3\C(=O)NC(=O)S3
How it was run: as §1

[5] = compound: C1=CC=C(C=C1)C2=NC(=C(N2)C3=CC=NC=C3)C4=CC(=C(C=C4)Cl)O
How it was run: as §1

[6] = compound: C1CCN(C1)C(=O)NC2=CC=CC(=C2)NC3=NC=C(C(=N3)NCCC4=CN=CN4)Br
How it was run: as §1

[7] = compound: C1CN(CCC1(CC2=CC=C(C=C2)Cl)N)C3=NC=NC4=C3C=CN4
How it was run: as §1

IRAK-1-4 Inhibitor I = compound: C1COCCN1CCN2C3=CC=CC=C3N=C2NC(=O)C4=CC(=CC=C4)[N+](=O)[O-] [IRAK-1-4 Inhibitor I]
How it was run: as §1

[8] = compound: C1=CC=C2C(=C1)C3=NNC4=CC=CC(=C43)C2=O
How it was run: as §1

Chain of UniProt P01024 (P01024 whole entry, looked up): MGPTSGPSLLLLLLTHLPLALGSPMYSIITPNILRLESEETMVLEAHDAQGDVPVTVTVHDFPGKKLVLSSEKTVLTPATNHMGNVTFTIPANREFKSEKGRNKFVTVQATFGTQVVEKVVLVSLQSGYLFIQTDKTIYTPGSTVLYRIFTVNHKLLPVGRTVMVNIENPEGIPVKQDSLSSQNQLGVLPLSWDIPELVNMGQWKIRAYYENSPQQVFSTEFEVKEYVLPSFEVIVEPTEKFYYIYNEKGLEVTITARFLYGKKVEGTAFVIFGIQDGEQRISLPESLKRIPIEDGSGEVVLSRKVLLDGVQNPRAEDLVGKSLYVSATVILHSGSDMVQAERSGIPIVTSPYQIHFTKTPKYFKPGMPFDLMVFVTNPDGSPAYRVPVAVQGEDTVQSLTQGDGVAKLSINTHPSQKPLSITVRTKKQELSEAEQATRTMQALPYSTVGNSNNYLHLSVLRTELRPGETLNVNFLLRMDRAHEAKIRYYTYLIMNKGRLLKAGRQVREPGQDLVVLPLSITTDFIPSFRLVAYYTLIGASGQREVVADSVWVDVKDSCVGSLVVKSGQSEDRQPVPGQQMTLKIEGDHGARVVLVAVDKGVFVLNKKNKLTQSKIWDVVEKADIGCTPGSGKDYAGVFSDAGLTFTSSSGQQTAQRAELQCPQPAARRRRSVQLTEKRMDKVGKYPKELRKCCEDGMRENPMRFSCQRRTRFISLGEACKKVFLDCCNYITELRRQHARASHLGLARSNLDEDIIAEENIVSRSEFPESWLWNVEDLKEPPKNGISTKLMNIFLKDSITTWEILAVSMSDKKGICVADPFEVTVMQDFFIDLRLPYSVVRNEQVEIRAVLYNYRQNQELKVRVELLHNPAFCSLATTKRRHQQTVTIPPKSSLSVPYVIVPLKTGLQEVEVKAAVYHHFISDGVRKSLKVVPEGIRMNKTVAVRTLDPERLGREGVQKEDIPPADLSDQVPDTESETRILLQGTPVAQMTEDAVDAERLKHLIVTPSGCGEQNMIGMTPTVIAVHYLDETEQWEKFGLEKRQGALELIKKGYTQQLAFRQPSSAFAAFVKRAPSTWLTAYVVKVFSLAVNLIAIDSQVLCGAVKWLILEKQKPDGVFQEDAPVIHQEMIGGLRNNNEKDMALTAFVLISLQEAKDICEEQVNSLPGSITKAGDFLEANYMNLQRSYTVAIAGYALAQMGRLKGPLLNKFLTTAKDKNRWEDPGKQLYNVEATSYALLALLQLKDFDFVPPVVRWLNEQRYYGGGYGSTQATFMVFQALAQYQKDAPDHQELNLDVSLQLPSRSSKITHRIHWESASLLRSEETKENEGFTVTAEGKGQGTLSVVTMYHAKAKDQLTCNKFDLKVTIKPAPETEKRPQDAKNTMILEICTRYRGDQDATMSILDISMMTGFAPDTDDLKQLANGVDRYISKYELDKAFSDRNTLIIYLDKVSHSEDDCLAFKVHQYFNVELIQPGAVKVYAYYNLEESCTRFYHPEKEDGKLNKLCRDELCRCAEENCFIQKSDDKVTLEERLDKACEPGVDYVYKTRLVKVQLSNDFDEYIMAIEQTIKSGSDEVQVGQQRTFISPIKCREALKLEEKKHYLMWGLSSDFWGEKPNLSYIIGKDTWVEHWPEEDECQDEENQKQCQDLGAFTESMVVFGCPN
Chain of UniProt P0DMB2 (P0DMB2 whole entry, looked up): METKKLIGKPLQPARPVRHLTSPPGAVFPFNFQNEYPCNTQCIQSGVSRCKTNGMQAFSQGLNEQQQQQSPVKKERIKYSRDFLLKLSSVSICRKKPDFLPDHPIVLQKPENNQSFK
Chain of UniProt Q6ZRI6 (Q6ZRI6 whole entry, looked up): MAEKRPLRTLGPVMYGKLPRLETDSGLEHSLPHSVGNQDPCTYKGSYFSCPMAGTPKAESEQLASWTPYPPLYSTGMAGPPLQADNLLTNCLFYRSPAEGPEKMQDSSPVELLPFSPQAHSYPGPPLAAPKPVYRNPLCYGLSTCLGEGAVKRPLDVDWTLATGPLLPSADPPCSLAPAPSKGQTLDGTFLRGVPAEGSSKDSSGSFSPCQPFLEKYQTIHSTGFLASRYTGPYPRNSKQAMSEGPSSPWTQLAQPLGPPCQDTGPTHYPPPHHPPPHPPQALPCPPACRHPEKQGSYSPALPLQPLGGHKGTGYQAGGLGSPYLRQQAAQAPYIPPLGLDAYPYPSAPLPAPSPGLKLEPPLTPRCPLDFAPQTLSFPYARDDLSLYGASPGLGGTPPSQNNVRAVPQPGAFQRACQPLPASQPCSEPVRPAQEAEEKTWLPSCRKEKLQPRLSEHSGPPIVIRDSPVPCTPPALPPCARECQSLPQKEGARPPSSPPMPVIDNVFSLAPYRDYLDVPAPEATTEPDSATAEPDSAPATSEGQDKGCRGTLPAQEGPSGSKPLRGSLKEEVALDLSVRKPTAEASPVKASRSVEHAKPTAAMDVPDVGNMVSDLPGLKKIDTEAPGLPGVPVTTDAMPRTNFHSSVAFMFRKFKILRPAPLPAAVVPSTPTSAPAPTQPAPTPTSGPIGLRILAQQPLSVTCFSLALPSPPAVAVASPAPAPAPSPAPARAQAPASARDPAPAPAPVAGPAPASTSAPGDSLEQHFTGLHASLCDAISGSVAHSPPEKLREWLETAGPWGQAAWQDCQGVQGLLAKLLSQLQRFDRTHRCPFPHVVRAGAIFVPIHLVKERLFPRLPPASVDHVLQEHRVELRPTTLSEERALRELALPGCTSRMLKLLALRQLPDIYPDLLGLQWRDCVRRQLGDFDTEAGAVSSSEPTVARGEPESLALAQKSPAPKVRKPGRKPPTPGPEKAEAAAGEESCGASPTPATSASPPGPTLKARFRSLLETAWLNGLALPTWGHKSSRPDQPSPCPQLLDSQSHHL
Chain of UniProt Q7Z4R8 (Q7Z4R8 whole entry, looked up): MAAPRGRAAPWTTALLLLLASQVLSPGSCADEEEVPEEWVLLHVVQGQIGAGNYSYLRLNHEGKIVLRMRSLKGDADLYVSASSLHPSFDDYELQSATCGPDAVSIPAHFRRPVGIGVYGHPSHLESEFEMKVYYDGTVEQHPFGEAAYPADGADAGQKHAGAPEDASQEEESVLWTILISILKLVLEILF
Chain of UniProt O76039 (O76039 whole entry, looked up): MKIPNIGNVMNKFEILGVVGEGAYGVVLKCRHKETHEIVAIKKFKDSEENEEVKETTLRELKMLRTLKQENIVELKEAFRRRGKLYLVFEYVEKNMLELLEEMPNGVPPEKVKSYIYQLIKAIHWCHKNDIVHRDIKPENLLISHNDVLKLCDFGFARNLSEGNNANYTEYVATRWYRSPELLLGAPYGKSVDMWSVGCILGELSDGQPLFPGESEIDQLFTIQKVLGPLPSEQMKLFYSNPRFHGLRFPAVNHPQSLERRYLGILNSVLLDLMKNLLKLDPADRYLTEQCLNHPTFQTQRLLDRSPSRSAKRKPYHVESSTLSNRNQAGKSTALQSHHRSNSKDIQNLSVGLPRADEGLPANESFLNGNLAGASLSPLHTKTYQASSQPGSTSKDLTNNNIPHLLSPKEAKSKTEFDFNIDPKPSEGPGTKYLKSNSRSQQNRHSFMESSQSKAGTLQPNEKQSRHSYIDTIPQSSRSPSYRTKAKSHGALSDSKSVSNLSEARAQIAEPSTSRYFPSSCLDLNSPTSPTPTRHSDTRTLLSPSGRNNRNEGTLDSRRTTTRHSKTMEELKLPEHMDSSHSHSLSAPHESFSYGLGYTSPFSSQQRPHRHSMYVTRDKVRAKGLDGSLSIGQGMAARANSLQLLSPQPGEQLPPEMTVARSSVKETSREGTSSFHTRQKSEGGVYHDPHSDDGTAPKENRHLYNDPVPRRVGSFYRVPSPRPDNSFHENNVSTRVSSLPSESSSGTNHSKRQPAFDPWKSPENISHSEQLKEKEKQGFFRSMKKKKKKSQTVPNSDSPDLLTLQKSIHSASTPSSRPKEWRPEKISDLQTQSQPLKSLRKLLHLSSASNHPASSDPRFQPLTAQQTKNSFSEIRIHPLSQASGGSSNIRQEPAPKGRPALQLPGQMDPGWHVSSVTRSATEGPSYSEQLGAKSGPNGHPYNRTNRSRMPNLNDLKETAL
Chain of UniProt Q96LT7 (Q96LT7 whole entry, looked up): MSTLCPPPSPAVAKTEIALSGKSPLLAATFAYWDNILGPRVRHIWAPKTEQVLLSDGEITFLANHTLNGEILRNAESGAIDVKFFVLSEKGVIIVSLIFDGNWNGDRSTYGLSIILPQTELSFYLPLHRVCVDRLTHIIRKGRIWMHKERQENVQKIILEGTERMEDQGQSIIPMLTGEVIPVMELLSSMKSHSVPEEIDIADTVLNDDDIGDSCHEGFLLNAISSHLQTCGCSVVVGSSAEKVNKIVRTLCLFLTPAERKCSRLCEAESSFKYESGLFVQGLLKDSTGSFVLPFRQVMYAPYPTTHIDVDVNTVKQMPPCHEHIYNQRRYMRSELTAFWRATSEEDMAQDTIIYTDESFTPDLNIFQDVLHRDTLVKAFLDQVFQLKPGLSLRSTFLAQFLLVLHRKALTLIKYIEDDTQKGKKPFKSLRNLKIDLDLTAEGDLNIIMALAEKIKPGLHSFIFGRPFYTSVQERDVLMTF
Chain of UniProt Q12983 (Q12983 whole entry, looked up): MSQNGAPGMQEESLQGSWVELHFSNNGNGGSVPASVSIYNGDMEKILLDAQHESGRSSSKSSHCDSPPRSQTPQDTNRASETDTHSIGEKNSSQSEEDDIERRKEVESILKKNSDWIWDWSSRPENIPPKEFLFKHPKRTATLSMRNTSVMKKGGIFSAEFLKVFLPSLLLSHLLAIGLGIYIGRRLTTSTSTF
Chain of UniProt Q9BUK0 (Q9BUK0 whole entry, looked up): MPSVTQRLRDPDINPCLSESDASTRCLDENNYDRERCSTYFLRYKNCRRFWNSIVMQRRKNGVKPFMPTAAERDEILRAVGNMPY
Chain of UniProt Q6P4H8 (Q6P4H8 whole entry, looked up): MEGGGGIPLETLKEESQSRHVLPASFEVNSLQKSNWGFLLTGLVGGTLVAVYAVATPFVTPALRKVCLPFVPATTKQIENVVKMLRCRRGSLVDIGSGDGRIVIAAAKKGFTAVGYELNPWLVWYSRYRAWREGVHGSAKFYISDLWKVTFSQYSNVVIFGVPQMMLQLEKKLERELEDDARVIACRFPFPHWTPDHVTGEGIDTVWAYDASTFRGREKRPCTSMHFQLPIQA

Row | Target | log2 fold change (erlotinib) | log2 fold change [1] | log2 fold change [2] | log2 fold change [3] | log2 fold change [4] | log2 fold change [5] | log2 fold change [6] | log2 fold change [7] | log2 fold change (IRAK-1-4 Inhibitor I) | log2 fold change [8]
1 | CAMK2B (UniProt Q13554) | 0.037 | 0.086 | -0.067 | -0.039 | -0.068 | -0.069 | 0.011 | -0.034 | 0.087 | –
2 | BUB1B isoform 3 (UniProt O60566) | 0.019 | 0.013 | -0.002 | -0.026 | 0.01 | 0.021 | -0.031 | -0.008 | -0.016 | -0.039
3 | ATP6V1B1 (UniProt P15313) | -0.044 | 0.014 | 0.027 | -0.036 | 0.013 | -0.02 | -0.033 | 0.001 | 0.019 | 0.006
4 | CDK8 (UniProt P49336) | -0.012 | -0.059 | 0.028 | -0.128 | 0.068 | 0.004 | – | – | 0.029 | 0.128
5 | C3 (UniProt P01024) | 0.016 | -0.031 | 0 | 0.004 | -0.036 | 0.151 | -0.042 | 0.01 | -0.014 | -0.061
6 | CHD4, A0A2R8Y521 | – | – | – | – | – | 0.259 | -0.033 | 0.261 | 0.178 | –
7 | CCDC130 (UniProt P13994) | -0.045 | – | 0.28 | – | 0.032 | -0.224 | -0.152 | -0.016 | 0.025 | –
8 | CACUL1 (UniProt Q86Y37) | 0.232 | -0.048 | 0.087 | 0.044 | – | 0.027 | 0.042 | 0.023 | 0.016 | 0.045
9 | CDK11A (UniProt Q9UQ88) | 0.053 | – | -0.128 | – | -0.037 | 0.027 | – | – | -0.009 | –
10 | CDK2 (UniProt P24941) | -0.026 | -0.152 | 0.051 | – | -0.003 | 0.008 | 0.135 | 0.004 | 0.014 | 0.237
11 | CHCHD7 isoform 4 (UniProt Q9BUK0) | – | -0.158 | – | 0.048 | 0.014 | 0.046 | 0.006 | 0.072 | -0.025 | -0.012
12 | CCND3 (UniProt P30281) | -0.034 | – | 0.064 | – | -0.03 | 0.106 | -0.228 | 0.116 | 0.033 | –
13 | C3AR1 (UniProt Q16581) | – | – | – | – | 0.145 | – | – | – | – | –
14 | BICRA (UniProt Q9NZM4) | 0.204 | – | 0.231 | – | 0.12 | 0.065 | – | – | 0.115 | –
15 | ATPSCKMT (UniProt Q6P4H8) | – | – | – | – | 0 | 0.075 | -0.074 | -0.006 | -0.046 | –
16 | CAPNS1 (UniProt K7ES78) | 0.193 | -0.23 | 0.019 | -0.275 | – | -0.048 | – | – | -0.09 | 0.047
17 | BRD2 isoform 2 (UniProt P25440) | -0.039 | – | 0.02 | 0.036 | 0 | 0.109 | -0.134 | -0.114 | 0.003 | -0.014
18 | BNIP3 (UniProt Q12983) | -0.008 | – | 0.036 | – | -0.013 | 0.028 | 0.031 | 0.02 | 0.057 | –
19 | ATG4D (UniProt Q86TL0) | – | – | – | – | 0.072 | 0.049 | 0.047 | -0.074 | -0.142 | –
20 | BRAF, A0A2R8Y8E0 | – | -0.005 | – | 0.001 | – | – | 0.067 | -0.045 | – | 0.119
21 | CEP57L1 (UniProt Q8IYX8) | -0.064 | – | 0.118 | – | -0.021 | -0.041 | -0.013 | 0.101 | 0.35 | –
22 | B3GALT6 (UniProt Q96L58) | 0.074 | – | -0.04 | – | 0.022 | -0.028 | – | – | -0.049 | –

Row | Target | log2 fold change (erlotinib) | log2 fold change [1] | log2 fold change [2] | log2 fold change [3] | log2 fold change [4] | log2 fold change [5] | log2 fold change [6] | log2 fold change [7] | log2 fold change (IRAK-1-4 Inhibitor I) | log2 fold change [8]
23 | CENPV (UniProt Q7Z7K6) | – | -0.033 | – | 0.013 | -0.093 | -0.193 | -0.037 | 0.012 | 0.013 | 0.015
24 | CEP295 isoform 3 (UniProt Q9C0D2) | -0.063 | – | -0.02 | – | 0.051 | -0.092 | 0.015 | 0.111 | -0.143 | –
25 | BUD13 (UniProt Q9BRD0) | -0.04 | – | -0.02 | – | 0.054 | 0.054 | -0.046 | -0.162 | -0.066 | –
26 | CDC14A isoform 2 (UniProt Q9UNH5) | – | – | – | – | – | 0.082 | – | – | -0.102 | –
27 | CASP7 isoform 3 (UniProt P55210) | 0.104 | – | 0.008 | – | -0.086 | 0.019 | -0.013 | 0.098 | 0.241 | –
28 | CHD9 (UniProt Q3L8U1) | -0.046 | 0.169 | -0.167 | 0.191 | – | 0.043 | – | – | 0.016 | -0.059
29 | CEP128 (UniProt Q6ZU80) | – | -0.069 | – | 0 | -0.234 | 0.236 | -0.138 | -0.015 | -0.212 | -0.102
30 | C6orf120 (UniProt Q7Z4R8) | 0.043 | – | -0.014 | – | 0.008 | – | – | – | – | –
31 | CDKL5 (UniProt O76039) | – | -0.216 | – | -0.08 | – | – | 0.423 | 0.085 | – | 0.339
32 | C15orf39 (UniProt Q6ZRI6) | -0.029 | – | 0.026 | – | -0.031 | 0.052 | 0.019 | -0.009 | 0.034 | –
33 | CAD (UniProt H7BZB3) | 0.126 | -0.127 | -0.28 | -0.069 | – | – | -0.035 | -0.007 | – | -0.034
34 | CD80 (UniProt P33681) | -0.139 | 0.041 | 0.063 | -0.013 | – | -0.087 | 0.058 | -0.029 | 0.096 | -0.02
35 | BAHCC1 (UniProt Q9P281) | -0.047 | 0.026 | 0.076 | -0.126 | – | – | -0.101 | -0.11 | – | -0.009
36 | CAPNS1 (UniProt U3KPR7) | – | – | – | – | -0.105 | – | – | – | – | –
37 | CANX (UniProt D6RHJ3) | – | -0.321 | – | 0.031 | – | – | – | – | – | -0.022
38 | BBS7 (UniProt Q8IWZ6) | -0.095 | 0.146 | -0.014 | -0.034 | – | 0.057 | -0.068 | 0.082 | 0.022 | -0.098
39 | CASC1 (UniProt Q6TDU7) | – | – | – | – | 1.74 (active) | -0.03 | – | – | 0.179 | –
40 | ATE1 (UniProt O95260) | – | – | – | – | 0.005 | – | – | – | – | –
41 | C8orf88 (UniProt P0DMB2) | -0.006 | – | -0.185 | – | 0.028 | -0.003 | – | – | -0.013 | –
42 | CDC25A (UniProt P30304) | 0.016 | – | 0.085 | – | – | 0 | – | – | 0.052 | –
43 | C9orf72 (UniProt Q96LT7) | -0.043 | – | 0.056 | – | -0.01 | -0.041 | 0.056 | -0.068 | -0.042 | –
44 | CARHSP1 (UniProt H3BNU9) | – | – | – | – | -0.215 | – | – | – | – | –
